Growth data for eight molecules are collected here from PubChem BioAssay (NCI).

About 83,000 compounds went through this panel and 20% of them were active in at least one assay; those are over-represented in the sample as a whole.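 For each line, cells grew in 96-well plates with the test compound present at a single concentration for 48 hours.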 Unmarked numbers belong to inactive results. Active and inactive are the calls of the source. How the source made its calls: active means growth percent below 10; inactive means the rest.

Among the test systems are NCI-H23 lung; NCI-H226 lung; NCI-H322M lung; HOP-62 NSCLC; NCI-H460 lung; NCI-H522 lung; A549/ATCC NSCLC; 786-0 renal; COLO 205 colon; DU-145 prostate; K-562 leukemia; MALME-3M melanoma; MDA-MB-231 breast; RXF 393 renal; SF-268 CNS; SF-295 CNS; SF-539 CNS; UACC-257 melanoma; M14 melanoma; HCT-15 colon.
Common to all, as to experiment: NCI-60 one-dose screen, 48 h (100 = growth as untreated, 0 = no growth, -100 = all killed)
Conditions in all cases: 10 µM unless noted

As for `CCCc1cc(=O)n2c(C(=O)Nc3ccccc3OC)c(C(=O)Nc3ccc(F)cc3)sc2n1`, the growth with NCI-H23 lung was 63% [30 µM]; with NCI-H226 lung it was 62.3% [30 µM]; with NCI-H322M lung, 57.9% [30 µM]; in the test on HOP-62 NSCLC it was -16.7% [30 µM] (active); in the test with NCI-H460 lung, 44.6% [30 µM]; in the test on NCI-H522 lung, 46.7% [30 µM]. The growth with A549/ATCC NSCLC is 16.1% [30 µM]; in the test with 786-0 renal, 36.2% [30 µM]; in the test with COLO 205 colon, 72.5% [30 µM]; with DU-145 prostate, 53.9% [30 µM]; in the test on K-562 leukemia, 3.51% [30 µM] (active); with MALME-3M melanoma it was 64.1% [30 µM]. Moreover, the growth in the test on MDA-MB-231 breast was 58.3% [30 µM]; in the test with RXF 393 renal, -19.5% [30 µM] (active); in the test with SF-268 CNS, -16.3% [30 µM] (active); in the test on SF-295 CNS, -18.7% [30 µM] (active); with SF-539 CNS it was -47% [30 µM] (active); with UACC-257 melanoma, 76.3% [30 µM]. For the same molecule, the growth was 80.6% [30 µM] with M14 melanoma and 79% [30 µM] in the test with HCT-15 colon.
`Nc1nc(SCC2(CCl)COC2)c2[nH]cnc2n1`: the growth was 97.1% in the test on NCI-H23 lung; 100% in the test on NCI-H226 lung; 102% in the test on NCI-H322M lung; 89.7% in the test with HOP-62 NSCLC; 107% in the test on NCI-H460 lung; 80.2% in the test on NCI-H522 lung. Further, the growth is 97.8% in the test with A549/ATCC NSCLC; 99.4% in the test on 786-0 renal; 106% with COLO 205 colon; 116% in the test with DU-145 prostate; 90.6% in the test on K-562 leukemia; 88.8% with MALME-3M melanoma. Besides, the growth with MDA-MB-231 breast was 104%; in the test on RXF 393 renal, 113%; in the test on SF-268 CNS, 98.5%; in the test with SF-295 CNS, 110%; in the test with SF-539 CNS, 99.6%; in the test with UACC-257 melanoma, 99.1%. In addition, the growth in the test on M14 melanoma is 97%; with HCT-15 colon, 99.6%.
As to `O=C(Cn1ccnc1)NC(c1ccccc1)c1ccccc1`, the growth with NCI-H23 lung was 94.8%; in the test on NCI-H226 lung it was 100%; in the test on NCI-H322M lung, 98.7%; with HOP-62 NSCLC, 96%; with NCI-H460 lung, 103%; in the test on NCI-H522 lung, 93.2%. In addition, the growth with A549/ATCC NSCLC was 105%; in the test with 786-0 renal it was 103%; with COLO 205 colon, 109%; in the test on DU-145 prostate, 112%; in the test on K-562 leukemia, 98.6%; in the test with MALME-3M melanoma it was 104%. Also, the growth is 99.6% in the test with MDA-MB-231 breast; 104% in the test with RXF 393 renal; 97.7% in the test with SF-268 CNS; 97.6% with SF-295 CNS; 86.2% in the test with SF-539 CNS; 104% in the test on UACC-257 melanoma. Also, the growth with M14 melanoma was 102%; with HCT-15 colon it was 101%.
Regarding `OCc1nnn(-c2ccccc2)c1CO`, the growth in the test with NCI-H23 lung was 112%; with NCI-H226 lung, 114%; in the test on NCI-H322M lung, 118%; in the test with HOP-62 NSCLC, 110%; with NCI-H460 lung, 116%; with NCI-H522 lung, 101%. In addition, the growth in the test on A549/ATCC NSCLC was 110%; in the test with 786-0 renal, 105%; with COLO 205 colon, 159%; in the test with DU-145 prostate, 113%; with K-562 leukemia, 132%; in the test on MALME-3M melanoma, 122%. The growth with MDA-MB-231 breast is 107%; in the test on RXF 393 renal it was 104%; in the test on SF-268 CNS, 105%; in the test on SF-295 CNS, 115%; in the test with SF-539 CNS, 116%; with UACC-257 melanoma, 124%. The growth in the test on M14 melanoma was 110%; with HCT-15 colon, 96.7%.
On to `CN1C(=O)/C(=C/c2nc(-c3cccc(F)c3)n3ccccc23)c2ccccc21`, for which the growth was 83.7% with NCI-H23 lung; 84.4% with NCI-H226 lung; 80.8% in the test with NCI-H322M lung; 80.7% in the test with HOP-62 NSCLC; 56.1% in the test on NCI-H460 lung; 40% in the test with NCI-H522 lung. The growth with A549/ATCC NSCLC is 44.9%; in the test on 786-0 renal, 70.7%; in the test on COLO 205 colon, 93%; in the test with DU-145 prostate, 82.6%; in the test with K-562 leukemia it was 79.7%; in the test on MALME-3M melanoma, 57.6%. The growth with MDA-MB-231 breast is 61.3%; in the test with RXF 393 renal it was 66.2%; in the test with SF-268 CNS, 92%; in the test on SF-295 CNS, 87.4%; in the test on SF-539 CNS, 71.4%; in the test on UACC-257 melanoma it was 79.1%. For the same molecule, the results for the growth with M14 melanoma and in the test with HCT-15 colon were 73.1% and 93%, respectively.
For the molecule `COc1ccc2c(c1)[nH]c(=O)c1c3cc(OC)c(OC)cc3cn21`, the growth in the test on NCI-H23 lung is 42.5%; with NCI-H226 lung it was 44.6%; in the test with NCI-H322M lung, 20.7%; in the test with HOP-62 NSCLC it was 47.4%; with NCI-H460 lung, 6.39% (active); with NCI-H522 lung, -2.16% (active). Further, the growth in the test on A549/ATCC NSCLC is -22.1% (active); in the test on 786-0 renal, 32.1%; in the test on COLO 205 colon it was -34.8% (active); in the test on DU-145 prostate, -87.2% (active); with K-562 leukemia, 0.148% (active); in the test with MALME-3M melanoma, 56.7%. Besides, the growth is 26.4% in the test with MDA-MB-231 breast; 0.926% (active) with RXF 393 renal; 9.67% (active) with SF-268 CNS; 13.6% in the test on SF-295 CNS; 10.7% in the test with SF-539 CNS; 82.6% in the test with UACC-257 melanoma. Moreover, the growth is 23.6% with M14 melanoma and -6.44% (active) in the test with HCT-15 colon.
As for `Cc1nn(-c2ccccc2)c2c1oc(=O)c1cc(Cl)ccc12`, the growth was 107% in the test with NCI-H23 lung; 96.3% in the test with NCI-H226 lung; 90.5% in the test on NCI-H322M lung; 91.6% with HOP-62 NSCLC; 107% in the test with NCI-H460 lung; 113% in the test with NCI-H522 lung. In addition, the growth is 102% in the test with A549/ATCC NSCLC; 100% in the test on 786-0 renal; 120% in the test with COLO 205 colon; 169% in the test on DU-145 prostate; 106% with K-562 leukemia; 106% with MALME-3M melanoma. For the same molecule, the growth in the test on MDA-MB-231 breast was 94%; in the test on RXF 393 renal it was 116%; with SF-268 CNS it was 90.6%; with SF-295 CNS, 109%; in the test on SF-539 CNS, 97.9%; with UACC-257 melanoma, 99.7%. In addition, the growth is 92.6% in the test on M14 melanoma and 99.4% with HCT-15 colon.
Consider `CC(=O)n1c2ccccc2c2ccccc21`, for which the growth was 93.7% in the test on NCI-H23 lung; 115% with NCI-H226 lung; 107% with NCI-H322M lung; 93.8% in the test with HOP-62 NSCLC; 117% with NCI-H460 lung; 108% in the test on NCI-H522 lung. The growth was 107% in the test on A549/ATCC NSCLC; 90.8% in the test with 786-0 renal; 148% with COLO 205 colon; 108% in the test on DU-145 prostate; 111% in the test with K-562 leukemia; 126% in the test on MALME-3M melanoma. The growth was 126% with MDA-MB-231 breast; 144% in the test on RXF 393 renal; 115% in the test on SF-268 CNS; 96.7% with SF-295 CNS; 107% with SF-539 CNS; 123% in the test with UACC-257 melanoma. The growth is 103% with M14 melanoma and 112% in the test with HCT-15 colon.
